# Assay outcomes from PubChem BioAssay.
# Giardia FBPA inh = qHTS Assay for Inhibitors of Fructose-1,6-bisphosphate Aldolase from Giardia Lamblia; A8B2U2; 290,000 tested, 0.71% active; AID 2451, 2010; purified Giardia FBPA; Potency, µM (titrated, usually from 59.6 µM), for the others: top-dose activity, negative = inhibition, hits mostly inhibitors; further: potency means the concentration at half of the fitted maximal effect; on the % scale 0 is the no-effect control and ±100 the full control effect; nearly all actives have a fitted effect of over 55% in size
# Target sequence (A8B2U2 whole entry, looked up): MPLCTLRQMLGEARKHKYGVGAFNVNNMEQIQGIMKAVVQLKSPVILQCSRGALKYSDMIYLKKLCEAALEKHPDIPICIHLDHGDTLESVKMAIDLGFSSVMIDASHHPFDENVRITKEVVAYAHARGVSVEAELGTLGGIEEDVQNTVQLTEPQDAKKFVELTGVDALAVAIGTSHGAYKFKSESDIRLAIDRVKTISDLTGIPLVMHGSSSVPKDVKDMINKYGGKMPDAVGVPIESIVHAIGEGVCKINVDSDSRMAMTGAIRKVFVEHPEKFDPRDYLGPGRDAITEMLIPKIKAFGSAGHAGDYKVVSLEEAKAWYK
#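 Giardia FBPA (40 nM reagent) was preincubated 10 min at RT with compound (up to 57.5 uM final), then substrate plus GAPDH/TPI/NAD/arsenate coupling system with diaphorase/resazurin was added; resorufin fluorescence (525/598 nm) was read after 20 min.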
# CHX counter = Cycloheximide Counterscreen for Small Molecule Inhibitors of Shiga Toxin | cell reporter, cycloheximide protein synthesis inhibition counterscreen | 300,000 tested, 12% active | max response, %; in the data active means max response mostly above about 13%, no sharp cut-off; inactive means mostly below about 14%; further: read at 38.3 µM for the half of the compounds with a filed dose; 0% is about no effect
# TbPYK inhibitor = qHTS of Trypanosoma Brucei Inhibitors | pyruvate kinase (Trypanosoma brucei), Q57TT1 | AID 624173, 2012 | Potency, µM (titrated, usually from 76.8 µM), for inactives: at the top dose activity, negative = inhibition, hits mostly inhibitors | TbPYK enzyme, Kinase-Glo Plus ATP luminescence, 45 min | 410,000 tested, 0.12% active; further: potency means the concentration at half of the fitted maximal effect; on the % scale 0 is the no-effect control and ±100 the full control effect; nearly all actives have a fitted effect of over 50% in size
#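 Glycolytic pyruvate kinase of T. brucei was incubated with substrate, test compound and 130 uM ADP for 45 minutes at room temperature. Luminescent Kinase-Glo Plus signal was measured after 10 minutes.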
# Shiga toxin inh = A qHTS for Small Molecule Inhibitors of Shiga Toxin; 290,000 tested, 9.2% active; inhibition, % at 38.7 µM; Vero cells, Shiga toxin protein synthesis inhibition reporter; AID 2315, 2010; in the data active means inhibition mostly above about 28%, no sharp cut-off; inactive means mostly below about 43%; further: 0% is about no effect
# RE007 growth inh = qHTS Assay for Inhibitors of the HIV-1 protein Vpr | S. pombe RE007 Vpr strain, BacTiter-Glo ATP luminescence, 24 h | Potency, µM (series often up to 92.2 µM), without a hit: top-dose activity change, negative = less growth, most hits filed as inhibitors | 360,000 tested, 0.21% active; active means well fitted falling curve with a large enough effect; inconclusive means small, poorly fitted or top-dose-only effect; inactive means no such curve, though single readings can be large or run the other way; further: potency means the concentration at half of the fitted maximal effect; on the % scale 0 is the no-effect control and ±100 the full control effect; nearly all actives have a fitted effect of over 50% in size
#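 Fission yeast strain RE007, carrying one chromosomally integrated HIV-1 vpr copy, was seeded at OD 0.01 in PMG+AL medium with 23 nL pinned compound. After 24 h at 30 °C and 99% humidity, viability was read by BacTiter-Glo luminescence.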
# LmPK inhibitor = qHTS Assay for Inhibitors of Leishmania Mexicana Pyruvate Kinase (LmPK). Q27686. purified LmPK, Kinase-Glo ATP luminescence, 1 h. Potency, µM (highest dose often 57.5 µM), for the others: at the top dose activity change, negative = inhibition, actives largely listed as inhibitors. 290,000 tested, 0.37% active; further: potency means the concentration at half of the fitted maximal effect; on the % scale 0 is the no-effect control and ±100 the full control effect
#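 qHTS format; LmPK 0.1 nM; substrates PEP 0.5 mM and ADP 0.1 mM. One-hour room-temperature incubation, then coupled luciferase luminescence; 0.5 nM enzyme wells mark activation.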
# * hit, by the source's call; u = inconclusive; x = no result shown; [ ] = another dose, or the depositor's remark. The entries come from a sample that favours hits as a whole. Unless noted, the call rests on the fitted dose curve; in most records, active means well fitted curve in the direction sought with a large enough effect; inconclusive means small, poorly fitted or top-dose-only effect, or another doubt; inactive means no such curve, though single readings can be large; an effect the other way counts as inactive or inconclusive.
SMILES,Giardia FBPA inh,CHX counter,TbPYK inhibitor,Shiga toxin inh,RE007 growth inh,LmPK inhibitor
Cc1cccc(NC(=O)C2CCN(S(=O)(=O)c3ccc4c(c3)CCCC(=O)N4)CC2)c1,x,x,3%,x,x,x
O=C(Nc1ccc2c(c1)CCC2)C1COc2ccccc2O1 (stereo not given),4%,58*,6%,40*,-19%,-3%
O=C(COc1ccccc1)NCc1cccs1,4%,7,1%,28,-5%,-1%
CC(Oc1ccc(Cl)cc1Cl)C(=O)Nc1cccc(O)c1 (stereo not given),0%,31*,-7%,43,-8%,0%
CC(=O)Nc1ccccc1C(=O)C(=O)Nc1ccccc1,0%,11,-5%,41,-3%,1%
Cc1ccc(C)c(C(=O)CSc2nnnn2C(C)C)c1,-5%,62*,0%,54*,-12%,5%
Cc1ccc(-c2cc(C(=O)NCc3ccco3)no2)cc1,7%,28*,2%,43*,2%,-3%
COc1ccc(N(CC(=O)N2CCN(c3cccc(OC)c3)CC2)S(=O)(=O)c2c(C)noc2C)cc1,x,x,-7%,x,x,x
CCc1sc(NC(=O)CN2CCOCC2)nc1-c1ccccc1,1%,-2,0%,-4,-15%,-2%
Cc1cccc(OCCn2nnc3ccccc32)c1C,4%,42*,-3%,x,13%,4%
CC(=O)c1ccc(N2CCN(S(=O)(=O)c3cccc(S(=O)(=O)N4CCOCC4)c3)CC2)cc1,-4%,-5,1%,-20,7%,2%
Cc1cc2oc(C(=O)Nc3c(C)n(C)n(-c4ccccc4)c3=O)cc(=O)c2cc1C,x,x,1%,x,x,x
Cc1cc(N)n(-c2ccccc2)n1,3%,13,-10%,21,-13%,-7%
O=C(CNC(=O)c1ccco1)Nc1ccc(Cl)cc1,1%,27*,-8%,34*,27%,2%
O=C(Cc1ccccc1)Nc1nc(-c2cccs2)cs1,-16%,43*,0%,105*,-15%,0%
Cc1c(/C(O)=C2/C(=O)C(=O)N(Cc3cccnc3)C2c2cccs2)cnn1-c1ccccc1 (stereo not given),30%,52*,1%,168*,-1%,0%
O=C(/C=C/c1ccc(Cl)cc1)NCc1ccco1,-11%,25*,u,94*,16%,-1%
Cc1ccc2cc(-c3noc(C4CCCCC4)n3)c(=O)[nH]c2c1,3%,1,-1%,2,-7%,9%
O=C(COc1ccccc1F)Nc1ccc(S(=O)(=O)NCc2ccco2)cc1,7%,40*,0%,40,-7%,1%
O=C(CSc1nnc(-c2ccccc2O)o1)Oc1ccc(OCc2ccccc2)cc1,-8%,31*,-1%,101*,-9%,-2%
Nc1[nH]n(-c2ccccc2)c(=O)c1N=Nc1ccc2ncsc2c1,-14%,41*,-11%,38*,-13%,-5%
O=C(Cn1nnc(-c2ccc(Cl)cc2)n1)NC1CC2CCC1C2 (stereo not given),4%,-6,5%,-2,26%,0%
CCOC(=O)N1CCN(c2ccc(C(=O)CC)cc2F)CC1,3%,14,-8%,28,-28%,-1%
Cc1cccc(NC(=O)c2cc(-c3cc(C)ccc3O)n[nH]2)c1,4%,40*,-4%,108*,-9%,1%
C/C=C/c1ccc(OCCn2nnc3ccccc32)c(OC)c1,-9%,35*,-13%,25,u,-3%
SMILES,Giardia FBPA inh,CHX counter,TbPYK inhibitor,Shiga toxin inh,RE007 growth inh,LmPK inhibitor
CCOC(=O)c1cc2c(=O)n3ccccc3nc2n(CC(C)C)c1=NC(=O)COc1ccc(Cl)cc1,x,x,0%,x,x,x
CCC1CCC/C1=N\NC(=O)c1ccccc1Cl (stereo not given),x,x,2%,x,-4%,x
CC(=O)NS(=O)(=O)c1ccc(NC(=O)c2ccccn2)cc1,-15%,-1,3%,11,-2%,3%
C=CCOC(=O)N[C@H](/C(C(=O)OC)=C(\C)NCc1ccccc1)c1ccc(Br)cc1,-2%,x,x,x,x,x
O=C(COC(=O)/C=C/c1ccccc1)NC1CCS(=O)(=O)C1 (stereo not given),x,x,3%,x,-16%,x
COc1ccc(-c2nc(NC(C)=O)sc2-c2ccc(OC)cc2)cc1,4%,0,-5%,37,6%,9%
COC(=O)c1cnn(-c2ccc(C)c(C)c2)c1-n1cccc1,-8%,20*,-1%,29,5%,-18%
O=C(NCc1ccco1)c1nc(-c2ccc(F)cc2)no1,0%,8,-17%,41*,-19%,3%
Cc1ccccc1OCC(=O)Nc1ccc(-c2nc3cc(Cl)cc(Cl)c3o2)cc1,x,x,-3%,x,x,x
O=C(O)/C=C/C(=O)Nc1ccc(Cl)c(C(=O)O)c1,-17%,19*,4%,51*,-1%,1%
Cc1ccc(C(=O)Nc2ccc(Br)c(C(F)(F)F)c2)cc1,x,82*,-3%,108*,u,-5%
O=C(NCCNCCO)C1(C(F)(F)F)CC(CCc2ccccc2)CCCO1 (stereo not given),10%,-3,x,-3,x,x
Cc1ccc(-n2nnc(-c3nccs3)n2)cc1,2%,1,u,-17,u,14µM*
COc1ccccc1-c1c(C(F)(F)F)oc2cc(OC(=O)c3ccccc3[N+](=O)[O-])ccc2c1=O,-5%,7,3%,24,8%,4%
Cc1ccsc1C=C1C(=O)c2ccccc2C1=O,0%,1,-8%,0,u,14µM*
O=C(CSc1nccn1Cc1ccco1)Nc1ccccc1F,-14%,30*,-9%,18,-10%,-7%
COc1ccc2nc(NC(=O)c3cc(S(=O)(=O)N4CCOCC4)ccc3C)sc2c1,-2%,1,-8%,-6,-3%,-1%
COc1ccc(N2CCN(C(=O)c3cccc(NS(=O)(=O)c4cccc(F)c4)c3)CC2)cc1,15%,-2,-2%,4,2%,-4%
CSCc1ccc(C(=O)NCc2ccc(F)cc2)cc1,-3%,3,-6%,-52,-2%,-1%
C=CCNC(=S)/N=c1/scc(C)n1C,-6%,19*,1%,24,-22%,-2%
CCCn1c(C)nc2c(NCc3ccccc3)nc(C)nc21,0%,x,x,x,x,x
CCOc1ccc(NC(=O)c2cccc(OC(=S)N3CCOCC3)c2)cc1,1%,11*,3%,5,12%,1%
CC(C)=CC(O)C/C(C)=C/COc1ccc2ccc(=O)oc2c1 (stereo not given),-1%,8.6*,-6%,38,7%,0%
CCNC(=O)/C=C/c1ccccc1[N+](=O)[O-],-2%,-6,0%,5,20%,-1%
O=C(NN=Cc1ccccc1Cl)c1ccccc1,x,x,1%,x,-21%,x
Cc1cccc(-c2nnn3c2nc(NCCc2ccc(S(N)(=O)=O)cc2)c2cc(Cl)ccc23)c1,x,x,-1%,x,x,x
